This is a sample that favours compounds with a hit; in the whole collection about 3.5% have one here.
BoNT-A LC inh2: BoNT A light chain protease inhibition; 0.17% of 360,000 active; inhibition, % at 10 µM; multiplex microsphere protease substrate cleavage, flow cytometry; AID 588499
Anthrax LF prot: inhibitors of Bacillus anthracis lethal factor protease; multiplex microsphere protease cleavage assay, LF; inhibition, % at 10 µM; 0.12% of 360,000 active
Target sequence (P15917 whole entry, looked up): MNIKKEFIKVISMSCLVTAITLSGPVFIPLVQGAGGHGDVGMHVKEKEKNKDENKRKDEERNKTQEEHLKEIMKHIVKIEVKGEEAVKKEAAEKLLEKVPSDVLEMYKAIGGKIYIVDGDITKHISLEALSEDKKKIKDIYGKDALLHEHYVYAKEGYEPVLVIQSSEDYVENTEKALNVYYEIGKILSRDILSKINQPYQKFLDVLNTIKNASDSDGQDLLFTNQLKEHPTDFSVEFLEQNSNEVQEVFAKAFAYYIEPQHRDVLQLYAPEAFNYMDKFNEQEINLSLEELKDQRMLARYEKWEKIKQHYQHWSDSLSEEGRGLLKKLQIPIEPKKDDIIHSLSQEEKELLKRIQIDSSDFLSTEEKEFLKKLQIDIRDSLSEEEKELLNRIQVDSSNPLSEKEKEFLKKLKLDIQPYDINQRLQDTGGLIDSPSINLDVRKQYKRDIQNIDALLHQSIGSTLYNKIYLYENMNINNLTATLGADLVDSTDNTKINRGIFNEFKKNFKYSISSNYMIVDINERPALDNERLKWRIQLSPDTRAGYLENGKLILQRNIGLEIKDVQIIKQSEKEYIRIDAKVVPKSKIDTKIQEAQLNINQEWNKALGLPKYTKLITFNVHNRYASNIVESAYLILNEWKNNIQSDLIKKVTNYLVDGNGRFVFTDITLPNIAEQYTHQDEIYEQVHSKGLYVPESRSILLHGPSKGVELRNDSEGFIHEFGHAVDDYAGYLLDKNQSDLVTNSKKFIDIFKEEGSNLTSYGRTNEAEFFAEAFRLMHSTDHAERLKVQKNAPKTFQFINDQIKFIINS
Bead autofluor: counter-screen for toxin protease inhibitors: compound fluorescence; 3.1% of 360,000 active; compound autofluorescence counterscreen, microsphere flow cytometry; stronger effect = higher value; fluorescence intensity (no concentration beside the values); in the data active means fluorescence intensity above about 16000; inconclusive means no clear call, values can overlap the other calls
BoNT-F LC inh: blocks Botulinum neurotoxin F light chain protease; AID 588497; 0.22% of 360,000 active; Multiplex microsphere protease cleavage assay, flow cytometry; inhibition, % at 10 µM; in the data active means inhibition above about 35%, passing the limit was not always enough; inconclusive means no clear call, values can overlap the other calls
Hits are given with their value; i = inactive; ? = inconclusive. Unless noted, no stated cut-off is given here; in the data, active means inhibition above about 30%; inconclusive means no clear call, values can overlap the other calls; inactive means below that.

SMILES	BoNT-A LC inh2	Anthrax LF prot	Bead autofluor	BoNT-F LC inh
CC(NC(=O)Cn1cc(Br)c([N+](=O)[O-])n1)c1ccccc1 (stereo not drawn)	i	i	i	?
CCC(=O)N1CCCC(C)(C(=O)Nc2ccc(C)c(C)c2)C1 (stereo not drawn)	i	i	i	i
Cc1cccc(N(C)S(=O)(=O)c2ccc3[nH]c(=O)c(=O)[nH]c3c2)c1	?	i	16965	i
COc1ccc(C(=O)Nc2cc(C)on2)cc1	i	i	16745	i
COc1ccccc1CNC(=O)c1ccc(CS(=O)(=O)c2ccccc2OC)o1	i	i	22833	i
CCC(=NCCN1CCOCC1)c1c(O)n(-c2ccccc2C)c(=O)[nH]c1=O	i	i	i	i
Cc1cn([C@H]2C[C@H](O)[C@@H](CNCc3ccc(Oc4cc(-n5cccn5)ncn4)cc3)O2)c(=O)[nH]c1=O	i	i	i	i
COc1cccc(N2CCN(C3CCCC(C)C3)CC2)c1 (stereo not drawn)	i	i	24685	i
Cc1ccc2c(c1C)NC(C(=O)O)C1CC=CC21 (stereo not drawn)	?	?	i	?
COc1ccc(-c2cc(C(=O)NCCc3ccccc3)no2)cc1OC	i	i	20927	i
CCOC(=O)c1cc(C(C)=O)n2ccccc12	i	i	i	i
CCCc1cc(-c2n[nH]c(=S)n2-c2cccc(C)c2)cs1	i	i	i	i
CN(Cc1ccccc1)Cc1c(F)cccc1F	i	i	22850	i
Cc1ccc(Cn2c(=O)c3ccccc3n3nc(C)cc23)cc1	i	i	i	i
CCN(c1ccc(NC(=O)CSCc2c(C)noc2C)cc1)C(C)C	i	i	i	i
CCCCNC(=O)COC(=O)c1cc(F)c(F)cc1Cl	i	i	23808	i
O=C(O)c1ccccc1OCCOCCOc1ccccc1C(=O)O	i	i	23112	i
Cc1ccc(/C=C2\CCOC2=O)cc1	i	i	i	35
CN(C)S(=O)(=O)c1c(Cl)cccc1Cl	i	i	23563	i
CC1CCN(CC(=O)N2CC(=O)Nc3ccccc32)CC1	?	i	22135	i
Cc1ccc(NC(=O)CN2C(=O)S/C(=C/c3ccc(-c4cc(C(=O)O)ccc4C)o3)C2=O)cc1C	i	i	16807	i
CCOC(=O)CSc1nnc(NCC(=O)OC)c(=O)[nH]1	i	i	21379	i
CC1(C)CC(=O)C2=C(C1)OC(N)=C(C#N)C2C1CC=CCC1 (stereo not drawn)	i	i	22645	i
COCCCN(Cc1cccs1)S(=O)(=O)c1csc(C(N)=O)c1	i	i	i	i
O=C(CN1C(=O)c2cccc3cccc1c23)NCc1ccc2c(c1)OCO2	?	i	23642	i
SMILES	BoNT-A LC inh2	Anthrax LF prot	Bead autofluor	BoNT-F LC inh
CCCOc1ccc(C2C(=O)N(C3CCCCC3)CC(=O)N2C2CC2)cc1OC (stereo not drawn)	i	i	20615	i
CC(O)(c1cccnc1)c1nc(-c2cccc(C#N)c2)cs1 (stereo not drawn)	i	i	i	i
Cc1cc(C)c(C(=O)COC(=O)[C@H](C)Nc2ccc(C(F)(F)F)cc2[N+](=O)[O-])c(C)c1	i	i	21371	i
O=C1[C@H]2[C@@H](C(=O)N1c1cc(Cl)cc(Cl)c1)[C@]1(C(=O)Nc3ccccc31)N1CCC[C@@H]21	i	i	20946	i
COc1ccc(CCNC(=O)CCS(=O)(=O)c2ccc3c(c2)NC(=O)CO3)cc1OC	i	i	i	i
COCc1cccc(C(=O)NC(c2ccccc2)c2ccccc2)c1	i	i	i	i
C=CCn1c(SCc2nc3ccccc3[nH]2)nnc1-c1ccccn1	?	i	18300	i
CC(=O)Nc1nc(=S)n(-c2ccccc2)[nH]1	i	i	22526	i
Cc1cccc(NC(=S)NCc2cccs2)c1C	i	i	i	i
O=C(CSc1nc2ccccc2s1)NC(=O)NCc1ccco1	i	i	22313	i
O=C(NCC1CCCO1)c1cnc(Cl)c(Cl)c1 (stereo not drawn)	i	32	i	i
CCCN(c1ccc(OCC)cc1)S(=O)(=O)c1ccc2c(c1)CCN2C(=O)CCC(=O)O	i	i	i	i
COc1ccc(Oc2nc3ccccc3n(C)c2=O)cc1	i	i	16246	i
O=C(Nc1ccc(-c2cnco2)cc1)c1ccc(F)cc1F	?	i	i	?
O=C(CN1CCN(c2cnn(-c3ccccc3)c(=O)c2Cl)CC1)NC1CCS(=O)(=O)C1 (stereo not drawn)	i	i	i	?
O=C(Oc1c(Cl)cc(Cl)c2cccnc12)N1CCOCC1	?	?	?	i
COc1ccc(C(=O)N(Cc2ccccc2)Cc2cc3cc4c(cc3[nH]c2=O)OCCO4)cc1	i	i	22249	i
Nc1ncnc2c1ncn2[C@@H]1O[C@H](C(=O)N[C@H](CO)Cc2ccc(O)cc2)[C@@H](O)[C@H]1O	i	i	i	i
CCCC(=O)C1=C(N2CCCCC2)CC(C)(C)C(C(=O)OC)C1=O (stereo not drawn)	i	i	i	i
COc1ccc(CCn2c(C)cc3c(c2=O)C(c2ccncc2)C(C#N)=C(N)O3)cc1OC (stereo not drawn)	i	i	i	i
CC1(C)CC=CC(COC(=O)c2ccccc2C(=O)O)C1 (stereo not drawn)	i	i	i	i
COc1cc2cc(CCOC(=O)c3ccco3)oc(=O)c2cc1OC	i	i	i	i
Cc1cccc(NC(=O)c2cc(NC(=O)CCCC(=O)O)ccc2Cl)n1	i	i	23857	i
CCCCCOc1ccc(C(=O)NCC2(c3ccccc3)CCOCC2)cc1	i	i	16606	i
COC(=O)Nc1ccc(=O)n(Cc2c(Cl)cccc2Cl)c1	i	i	23829	i
SMILES	BoNT-A LC inh2	Anthrax LF prot	Bead autofluor	BoNT-F LC inh
COc1ccc(CCNC2CC(=O)N(CCc3ccccc3)C2=O)cc1OC (stereo not drawn)	i	i	i	i
O=C(CSc1nc(-c2ccccc2)cs1)NC(=O)NCc1ccco1	i	i	i	i
O=C(Nc1ccccc1C(=O)NCc1ccccc1)c1ccco1	i	i	i	i
CC(=O)C(N=Nc1ccccc1)(Sc1nnc(-c2ccccc2)n1-c1ccccc1)C(C)=O	i	i	22141	i
CC(C)c1[nH]nc2c1C(c1cccs1)C(C#N)=C(N)O2 (stereo not drawn)	i	i	20949	i
O=C(O)c1ccccc1-c1ccccc1C(=O)NCCCO	?	i	20852	i
CC1=C(C(=O)NCc2ccccc2)C(c2ccc(C)o2)n2ncnc2N1 (stereo not drawn)	?	i	20601	i
Cc1ccc(CN2CC(C(=O)NNC(=O)c3ccc(F)cc3)CC2=O)cc1 (stereo not drawn)	i	i	i	i
CCN1CCN(c2ccc(NC(=O)c3ccc4c(c3)OCO4)cc2)CC1	i	i	16331	i
CCn1c(NC(=O)/C=C/c2ccc(F)cc2)nc2ccccc21	i	i	i	i
CCOc1ccc(C(CC(=O)O)NC(=O)C23CC4CC(CC(C4)C2)C3)cc1 (stereo not drawn)	i	i	21930	i
Clc1ccc(Sc2oc(/C=N/n3cnnc3)cc2Br)cc1	i	i	19698	i
CCOc1ccc(C2C(C#N)=C(N)Oc3cc(C)n(CCN(C)C)c(=O)c32)cc1OCC (stereo not drawn)	i	i	16485	i

Screening data deposited in PubChem BioAssay by NMMLSC.
